Our source for the outcome and AC50 values is PubChem BioAssay (EPA / NIEHS).

The source made the active and inactive calls. How the source made its calls: active means hit-call score of the fitted dose curve at least 0.9, where 1 is the maximum; inactive means score below 0.9.

Experiment [1] in a line: ATG_CRE_CIS: Attagene CIS-FACTORIAL HepG2 Assay for human cAMP Responsive Element (CRE) binding protein 3 (AID 2282926). Particulars: HepG2 CRE cis-reporter, Attagene multiplexed mRNA; actives raise or lower the signal. Summed up:
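Induced reporter mRNA from a CRE cis element, measured in HepG2 among many multiplexed units at 24 h. Detection used RT-PCR plus capillary electrophoresis of fluorescent fragments; DMSO served as negative control.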

Experiment [2] deals with CCAAT/enhancer-binding protein beta (Homo sapiens) (UniProt P17676). Kind of experiment: ATG_C_EBP_CIS: Attagene CIS-FACTORIAL HepG2 Assay for human CCAAT/Enhancer Binding Protein (C/EBP) beta (AID 2282927). Particulars: HepG2 Attagene cis-factorial transcription factor reporter; actives raise or lower the signal. Summed up:
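Endogenous C/EBPb-driven reporter transcripts measured in transfected human HepG2 cells at 24 h via RT-PCR and capillary electrophoresis of labelled fragments. Activity fitted in both directions relative to DMSO baseline.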

The nature of experiment [3]: ATG_CMV_CIS: Attagene CIS-FACTORIAL HepG2 Assay for human CMV (Internal Marker) (AID 2282928).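 Further: endpoint acts as a background internal control marker rather than a target.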 Particulars: HepG2 CMV promoter reporter, transcription factor profiling; actives raise or lower the signal. Summed up: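 Fluorescence intensity of RT-PCR-derived reporter fragments, resolved by capillary electrophoresis, gives the signal. HepG2 liver cells bearing transfected cis-element reporters were treated 24 h; activity in either direction was fit relative to DMSO-treated controls.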

The nature of experiment [4]: ATG_DR4_LXR_CIS: Attagene CIS-FACTORIAL HepG2 Assay for human Liver X Receptor (LXR), DR4 submotif (AID 2282929). Particulars: HepG2 Attagene DR4 cis-reporter, mRNA transcription; actives raise or lower the signal. Summed up: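 Readout: reporter transcript fluorescence after RT-PCR and capillary electrophoresis, fitted bidirectionally against DMSO controls. Human HepG2 liver cells carried transiently transfected multiplexed reporter constructs; endogenous transcription factor activity measured 24 h post-dosing.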

For experiment [5], the target named is Aryl hydrocarbon receptor (Homo sapiens) (UniProt P35869). The experiment is described as follows: ATG_Ahr_CIS: Attagene CIS-FACTORIAL HepG2 Assay for human Aryl Hydrocarbon Receptor (Ahr) (AID 2282930). Particulars: HepG2 AhR cis-factorial reporter transcription; actives raise or lower the signal. Summed up: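 Reporter mRNA levels, quantified by RT-PCR and fluorescent capillary electrophoresis, reflect endogenous AhR transcriptional activity in HepG2 cells carrying transfected cis-promoter reporter constructs. Readout at 24 h post-dose; gain or loss fitted against DMSO baseline.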

The nature of experiment [6]: ATG_AP_1_CIS: Attagene CIS-FACTORIAL HepG2 Assay for human Activator Protein 1 (AP-1) (AID 2282931). Particulars: HepG2 Attagene cis-factorial AP-1 reporter mRNA; actives raise or lower the signal. Summed up:
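Reporter transcripts were measured 24 h after dosing by RT-PCR and capillary electrophoresis of fluorescent fragments. Cells: HepG2 carrying transfected cis-regulated reporter constructs reading endogenous factor activity. Gain or loss fitted against DMSO.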

Experiment [7] can be described thus: ATG_AP_2_CIS: Attagene CIS-FACTORIAL HepG2 Assay for human Activator Protein 2 (AP-2) (AID 2282932). Particulars: HepG2 AP-2 cis-reporter, Attagene transcription factor profiling; actives raise or lower the signal. Summed up:
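Endogenous transcription factor activity is reported through transfected multiplex reporter constructs in HepG2, after 24 h of compound exposure. Transcripts were quantified by RT-PCR and capillary electrophoresis of fluorescent fragments. Bidirectional fit against DMSO.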

Experiment [8] can be described thus: ATG_BRE_CIS: Attagene CIS-FACTORIAL HepG2 Assay for human Bone Morphogenetic Protein (BMP) Response Element (BRE) (AID 2282933). Particulars: HepG2 BMP response element reporter, Attagene transcription factor profiling; actives raise or lower the signal. Summed up:
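Multiplexed cis-reporter assay, HepG2, 24 h exposure. mRNA from reporter units quantified via RT-PCR/CE; DMSO baseline; bidirectional curve fit.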

Experiment [9] concerns the target Retinoic acid receptor alpha (Homo sapiens) (UniProt P10276). The experiment is described as follows: ATG_DR5_RAR_CIS: Attagene CIS-FACTORIAL HepG2 Assay for human Retinoic Acid Receptor Alpha (RARE), DR5 submotif (AID 2282934). Particulars: HepG2 Attagene cis-factorial RARE DR5 reporter, mRNA; actives raise or lower the signal. Summed up: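 Reporter transcripts from a DR5-regulated unit, measured via RT-PCR plus capillary electrophoresis, reflect endogenous RAR activity in transiently transfected human HepG2 liver cells. Exposure lasted 24 h; gain or loss of signal scored against DMSO.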

Experiment [10] deals with Transcription factor E2F1 (Homo sapiens) (UniProt Q01094). The experiment is described as follows: ATG_E2F_CIS: Attagene CIS-FACTORIAL HepG2 Assay for human E2F Transcription Factor 1 (AID 2282935). Particulars: HepG2 Attagene cis-reporter, E2F reporter RNA transcripts; actives raise or lower the signal. Summed up:
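Gain or loss of reporter transcript, fitted against DMSO, reflects E2F1-driven transcription. Transiently transfected HepG2 dosed 24 h before RNA isolation. Quantified by fluorescent RT-PCR products separated by capillary electrophoresis.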

Experiment [11] can be described thus: ATG_M_61_CIS: Attagene CIS-FACTORIAL HepG2 Assay for M61 Transcription Factor (Internal Marker) (AID 2282937). Particulars: HepG2 Attagene CIS-FACTORIAL M61 internal marker reporter; actives raise or lower the signal. Summed up: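 Readout: fluorescent reporter mRNA fragments resolved by capillary electrophoresis after RT-PCR. Transiently transfected human HepG2 cells carried MRTU constructs reporting endogenous TF activity; 24 h chemical exposure; gain or loss of signal fitted relative to DMSO.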

Experiment [12] is described as follows: ATG_EGR_CIS: Attagene CIS-FACTORIAL HepG2 Assay for human Early Growth Response 1 (EGR1) (AID 2282938). Particulars: HepG2 Attagene CIS-FACTORIAL EGR reporter mRNA; actives raise or lower the signal. Summed up: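 Read-out: fluorescent reporter-mRNA fragments resolved by capillary electrophoresis after RT-PCR, 24 h post-dose in transiently transfected HepG2. Endogenous transcription-factor activity reported via cis-element-regulated reporter units; gain or loss fitted relative to DMSO.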

Experiment [13] in a line: ATG_M_19_CIS: Attagene CIS-FACTORIAL HepG2 Assay for M19 Transcription Factor (Internal Marker) (AID 2282939). Particulars: HepG2 Attagene CIS-FACTORIAL M19 internal marker reporter; actives raise or lower the signal. Summed up:
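Signals come from fluorescence of labelled reporter-specific PCR fragments resolved by capillary electrophoresis, following 24 h treatment of HepG2 cells transfected with cis-promoter reporter units; activity was fitted in both directions relative to DMSO.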

The nature of experiment [14]: ATG_ERE_CIS: Attagene CIS-FACTORIAL HepG2 Assay for Estrogen Response Element (ERE) (AID 2282940). Particulars: HepG2 ERE cis-reporter, Attagene RNA transcript; actives raise or lower the signal. Summed up: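 Fluorescence of capillary-separated, FAM-labelled reporter cDNA fragments indicates reporter mRNA levels in HepG2 cells exposed to chemicals for 24 h. Transient transfection with cis-regulated units; data fitted in both directions against DMSO.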

The target of experiment [15] is Hepatocyte nuclear factor 3-beta (Homo sapiens) (UniProt Q9Y261). The experiment is described as follows: ATG_FoxA2_CIS: Attagene CIS-FACTORIAL HepG2 Assay for human Forkhead box A2 (FOXA2) (AID 2282942). Particulars: HepG2 cis-reporter transcription factor activity, 24 h; actives raise or lower the signal. Summed up:
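Readout: fluorescent reporter transcripts resolved by capillary electrophoresis after RT-PCR. Transiently transfected HepG2, 24 h compound exposure, endogenous TF activity at cis promoter elements. Gain or loss of signal fitted relative to DMSO.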

Experiment [16] in a line: ATG_FoxO_CIS: Attagene CIS-FACTORIAL HepG2 Assay for human Forkhead box O (FoxO) (AID 2282943). Particulars: HepG2 Attagene cis-reporter, FoxO element, mRNA; actives raise or lower the signal. Summed up:
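Endogenous transcription factor activity read from multiplexed cis-promoter reporter transcripts in transiently transfected HepG2, 24 h after dosing. Reporter RNA measured via RT-PCR plus capillary electrophoresis of FAM-labeled products; gain or loss relative to DMSO.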

A short description of experiment [17]: ATG_GATA_CIS: Attagene CIS-FACTORIAL HepG2 Assay for human GATA Binding Protein (AID 2282944). Particulars: HepG2 GATA cis-element reporter, Attagene multiplex mRNA; actives raise or lower the signal. Summed up:
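After transfecting HepG2 cells with multiple cis-regulated reporter units, chemicals are dosed for 24 h; isolated RNA undergoes RT-PCR and fluorescent labeling before capillary electrophoresis, with activity expressed against DMSO.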

A short description of experiment [18]: ATG_GLI_CIS: Attagene CIS-FACTORIAL HepG2 Assay for human Zinc Finger Protein GLI1 (AID 2282945). Particulars: HepG2, Attagene cis-factorial reporter mRNA, GLI element; actives raise or lower the signal. Summed up: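 Bidirectional curve fits relative to DMSO, using reporter mRNA levels from RT-PCR plus capillary electrophoresis. Cells were HepG2 transiently carrying cis-regulated reporter constructs, harvested 24 h after dosing.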

Experiment [19] can be described thus: ATG_E_Box_CIS: Attagene CIS-FACTORIAL HepG2 Assay for human Enhancer Box (E-box) (AID 2282936). Particulars: HepG2 E-box cis-reporter transcription, actives raise or lower the signal. Summed up:
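E-box-driven reporter transcripts measured in transiently transfected HepG2 after 24 h exposure: RNA reverse-transcribed, PCR-amplified, fluorescently labelled, digested and resolved by capillary electrophoresis. Gain or loss relative to DMSO.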

The nature of experiment [20]: ATG_Ets_CIS: Attagene CIS-FACTORIAL HepG2 Assay for human Erythroblast Transformation Specific (ETS) (AID 2282941). Particulars: HepG2 ETS cis-reporter transcription, actives raise or lower the signal. Summed up: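 Multiplexed reporter transcript profiling: HepG2, 24 h treatment, total RNA to cDNA, PCR, 6-FAM labelling, HpaI cut, capillary electrophoresis. Gain- or loss-of-signal fitted against DMSO.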

Transcription factor E2F1 (Homo sapiens), sequence (Q01094 whole entry, looked up): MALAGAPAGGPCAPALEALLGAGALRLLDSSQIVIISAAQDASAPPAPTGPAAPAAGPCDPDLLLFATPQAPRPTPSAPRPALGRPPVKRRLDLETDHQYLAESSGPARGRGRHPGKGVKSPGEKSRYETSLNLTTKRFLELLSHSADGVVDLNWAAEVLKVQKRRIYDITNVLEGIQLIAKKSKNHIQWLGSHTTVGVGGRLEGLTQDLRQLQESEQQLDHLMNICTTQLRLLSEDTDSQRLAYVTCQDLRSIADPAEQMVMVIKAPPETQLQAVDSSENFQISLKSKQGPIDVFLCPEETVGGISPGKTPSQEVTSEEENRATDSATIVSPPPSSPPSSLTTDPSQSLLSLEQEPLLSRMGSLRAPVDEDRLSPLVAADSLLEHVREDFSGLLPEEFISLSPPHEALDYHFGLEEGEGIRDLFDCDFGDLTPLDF
Hepatocyte nuclear factor 3-beta (Homo sapiens), sequence (Q9Y261 whole entry, looked up): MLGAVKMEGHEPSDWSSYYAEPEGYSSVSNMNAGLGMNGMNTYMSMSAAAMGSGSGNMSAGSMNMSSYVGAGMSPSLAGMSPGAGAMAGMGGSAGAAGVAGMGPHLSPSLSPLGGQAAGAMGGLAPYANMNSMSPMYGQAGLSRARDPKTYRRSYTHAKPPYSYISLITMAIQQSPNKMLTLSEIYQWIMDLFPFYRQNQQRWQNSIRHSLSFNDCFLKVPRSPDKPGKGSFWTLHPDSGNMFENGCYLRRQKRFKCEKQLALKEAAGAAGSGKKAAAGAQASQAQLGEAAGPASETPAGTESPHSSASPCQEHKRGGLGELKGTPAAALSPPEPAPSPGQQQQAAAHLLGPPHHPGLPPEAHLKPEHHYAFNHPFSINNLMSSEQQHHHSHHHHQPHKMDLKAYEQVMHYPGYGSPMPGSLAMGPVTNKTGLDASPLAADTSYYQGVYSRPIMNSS
Retinoic acid receptor alpha (Homo sapiens), sequence (P10276 whole entry, looked up): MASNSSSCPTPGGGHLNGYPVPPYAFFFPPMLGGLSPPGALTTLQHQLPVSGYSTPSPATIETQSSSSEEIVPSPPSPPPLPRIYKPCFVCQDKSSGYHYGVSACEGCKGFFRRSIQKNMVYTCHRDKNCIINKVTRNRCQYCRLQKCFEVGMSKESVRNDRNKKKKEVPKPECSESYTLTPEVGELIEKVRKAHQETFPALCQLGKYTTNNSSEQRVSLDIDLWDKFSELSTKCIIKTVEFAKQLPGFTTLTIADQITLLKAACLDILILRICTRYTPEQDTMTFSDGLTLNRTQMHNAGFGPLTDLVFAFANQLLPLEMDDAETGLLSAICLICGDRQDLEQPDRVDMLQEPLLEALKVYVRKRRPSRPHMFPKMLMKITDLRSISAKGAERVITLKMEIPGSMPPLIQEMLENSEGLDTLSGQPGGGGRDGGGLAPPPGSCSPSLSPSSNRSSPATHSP
Aryl hydrocarbon receptor (Homo sapiens), sequence (P35869 whole entry, looked up): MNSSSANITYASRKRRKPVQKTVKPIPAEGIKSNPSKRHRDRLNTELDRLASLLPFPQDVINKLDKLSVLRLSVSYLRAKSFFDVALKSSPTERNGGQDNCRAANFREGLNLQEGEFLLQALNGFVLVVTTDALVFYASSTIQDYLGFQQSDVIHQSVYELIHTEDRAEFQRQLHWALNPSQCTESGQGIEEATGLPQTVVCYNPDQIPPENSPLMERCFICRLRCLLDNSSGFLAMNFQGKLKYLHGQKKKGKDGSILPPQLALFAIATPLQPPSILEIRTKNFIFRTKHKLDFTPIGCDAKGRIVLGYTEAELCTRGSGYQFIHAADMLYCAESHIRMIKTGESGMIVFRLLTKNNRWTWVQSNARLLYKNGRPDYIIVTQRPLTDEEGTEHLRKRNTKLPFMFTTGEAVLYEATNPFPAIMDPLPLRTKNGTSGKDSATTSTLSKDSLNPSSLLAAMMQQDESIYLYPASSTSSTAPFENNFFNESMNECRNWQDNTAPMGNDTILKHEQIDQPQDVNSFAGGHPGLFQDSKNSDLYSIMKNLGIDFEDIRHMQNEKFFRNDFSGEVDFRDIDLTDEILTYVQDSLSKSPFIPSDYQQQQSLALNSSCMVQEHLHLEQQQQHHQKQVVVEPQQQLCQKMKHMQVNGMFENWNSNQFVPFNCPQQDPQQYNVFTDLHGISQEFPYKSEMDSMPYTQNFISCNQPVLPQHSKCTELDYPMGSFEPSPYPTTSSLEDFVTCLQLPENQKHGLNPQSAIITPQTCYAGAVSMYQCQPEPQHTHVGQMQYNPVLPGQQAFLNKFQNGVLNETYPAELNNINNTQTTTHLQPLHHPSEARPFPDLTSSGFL
CCAAT/enhancer-binding protein beta (Homo sapiens), sequence (P17676 whole entry, looked up, the tested form may be a part): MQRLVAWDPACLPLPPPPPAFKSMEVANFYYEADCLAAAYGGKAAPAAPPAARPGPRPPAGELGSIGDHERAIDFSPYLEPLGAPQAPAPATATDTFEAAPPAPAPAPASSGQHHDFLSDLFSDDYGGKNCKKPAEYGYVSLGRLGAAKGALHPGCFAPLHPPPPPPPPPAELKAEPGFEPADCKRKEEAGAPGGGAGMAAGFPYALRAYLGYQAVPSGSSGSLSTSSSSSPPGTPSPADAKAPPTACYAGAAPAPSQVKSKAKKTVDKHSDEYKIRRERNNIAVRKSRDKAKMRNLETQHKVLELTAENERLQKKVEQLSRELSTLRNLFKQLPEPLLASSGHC

`CC(C)(C)c1ccc(OC(=O)c2ccccc2O)cc1`: the call in experiment [1], in experiment [2], in experiment [4], in [5], in [6] and in experiment [7] was inactive. The compound was called inactive in experiment [8], in [9], in experiment [10], in experiment [11], in experiment [12] and in experiment [13]. For the same compound, the result in experiment [15], in [16], in experiment [17] and in experiment [18] was inactive. The AC50 is 34.7 µM (active) in [3] and 7.32 µM (active) in [14].

Regarding `CCc1ccc2c(c1)C(=O)c1ccccc1C2=O`, the outcome in experiment [1], in [2], in experiment [3], in experiment [4], in [6] and in experiment [7] was inactive. The compound was classed as inactive in [8], in [9], in experiment [10], in experiment [19], in [11] and in experiment [12]. For the same compound, the result in [13], in experiment [14], in [20], in experiment [16], in experiment [17] and in experiment [18] was inactive. Further, the AC50 in [5] is 5.39 µM (active).

Turning to `O=S1(=O)OC(c2ccc(O)cc2)(c2ccc(O)cc2)c2ccccc21`, the compound was classed as inactive in experiment [1], in [2], in experiment [3], in [4], in [6] and in experiment [7]. Further, the compound was classed as inactive in [8], in experiment [9], in experiment [10], in [19], in experiment [11] and in experiment [13]. Besides, the compound was classed as inactive in experiment [20], in experiment [15], in [16], in experiment [17] and in experiment [18]. Further, the results for the AC50 in [5] and in experiment [14] were 34.9 µM (active) and 53.4 µM (active), respectively.

In the case of `CNC(=S)N(C)C`, the compound was classed as inactive in [1], in experiment [2], in [3], in [4], in experiment [5] and in [6]. Moreover, the compound was classed as inactive in [7], in experiment [8], in experiment [9], in experiment [10], in [19] and in experiment [11]. Further, the call in experiment [13], in [14], in [20], in experiment [15], in [16] and in experiment [17] was inactive. The call in experiment [18] was inactive.
